Experimental findings from PubChem BioAssay (EPA / NIEHS) are described below.

Calls of active or inactive are those of the source. Rule for the calls: active = hit-call score of the fitted dose curve at least 0.9, where 1 is the maximum; inactive = score below 0.9.

The assay in a line: CCTE_Shafer_MEA_acute_per_network_burst_spike_number_mean: CCTE's Neural Acute Assay for Average Number of Spikes in a Network Burst, Shafer Lab (AID 2284019). Here is the method: CCTE_Shafer_MEA_acute assay is conducted using Axion Biosystems 48 well microelectrode array (MEA) plates and Maestro recording system. Each well of the MEA plate contains a grid of 16 microelectrodes embedded in the culture surface. Electrically active cells, such as neurons, can be cultured over the electrodes, and electrical activity in these cells can be recorded extracellularly. The spontaneous firing of neurons is captured from each electrode on a microsecond timescale providing both temporally and spatially precise data. […] The CCTE_Shafer_MEA_acute assay uses primary cultures of rat cortical neurons. As these cultures mature over time, neural networks develop functional activity and form cohesive networks in which electrical activity can be highly coordinated. Baseline 40-minute recordings are made on days post-plating 13 or 15, followed by a secondary 40-minute recording after chemical exposure.CCTE_Shafer_MEA_acute_per_network_burst_spike_number_mean is a component of the CCTE_Shafer_MEA_acute assay. It measures the average number of spikes (action potential firings) in a network burst (temporally-clustered group of spikes across multiple electrodes) as the total number of spikes in a network burst divided by the number of network bursts during a recording in a microelectrode array (MEA) using Axion Biosystems Maestro 768 channel amplifier with the AxIS adaptive spike detector. The recordings before and after chemical treatment are used to calculate a percent change in the mean number of spikes in a network burst in each well.Data from the assay component CCTE_Shafer_MEA_acute_per_network_burst_spike_number_mean was analyzed into 1 assay endpoint. This assay endpoint, CCTE_Shafer_MEA_acute_per_network_burst_spike_number_mean, was analyzed in the negative analysis fitting direction relative to DMSO as the negative control and baseline of activity. Using a type of functional reporter, gain or loss-of-signal activity can be used to understand electrical activity.
Spontaneous activity in the cortical cultures was recorded using an Axion Biosystems Maestro 768 channel amplifier and Axion Integrated Studios (AxIS) v1.8 (or later) software. The amplifier recorded from all channels simultaneously (gain = 1200 x; sampling rate = 12.5 kHz/channel): raw signals were filtered with a Butterworth band-pass filter (300-5000 Hz), which filters out slower local field potentials leaving only fast potentials, i.e., "spikes", arising from extracellular currents associated with action potentials (Pine 2006; Wheeler and Nam 2011). On-line spike detection of filtered signals was conducted with the AxIS adaptive spike detector, using a threshold of 8x the root mean squared (rms) noise on each channel. Any electrodes with rms noise levels greater than 5 uV were grounded (e.g., no data were recorded). Once grounded, an electrode was grounded for the duration of the experiment. All recordings were conducted at 37 C. Wells were deemed usable if on the day of the exposure >/= 10 electrodes were active (defined as >/= 5 spikes/min). On DIV 13 or 15, a minimum of three wells from one cortical culture preparation were treated with each compound (0.03-40 uM). Prior to recording baseline activity, each mwMEA plate was placed in the Maestro at 37 C and allowed to sit for 20 min while firing rates stabilized. Baseline activity (40 min) was recorded before the addition of each compound. An additional 40 min of spontaneous activity was recorded in the presence of each compound. Changes in network parameters relative to baseline were assessed following compound treatment.
Take `O=C(O)c1ccccc1C(c1ccc(O)cc1)c1ccc(O)cc1`: the AC50 was 20 µM (active).

As for `CN(C)C=O`, the result was inactive.

As for `NC(=O)N(O)[C@@H]1C=C[C@H](Oc2cccc(Oc3ccc(F)cc3)c2)C1`, the molecule was classed as inactive.

With `OC1CCC(C2CCCCC2)CC1` (stereo unspecified), the molecule was called inactive.

As to `Oc1cc2ccccc2c2ccccc12`, the call was inactive.

`CC(=O)NC1(c2cccc(F)c2)CCN(CC[C@@]2(c3ccc(Cl)c(Cl)c3)CN(c3ccccc3)C(=O)CO2)CC1`: the molecule was classed as inactive.

For the molecule `CCC(=C(c1ccc(O)cc1)c1ccc(OCCN(C)C)cc1)c1ccccc1`, the result was inactive.

In the case of `CCCCCCCCCCCCN1CCCC1=O`, the result was inactive.

Regarding `CC#C[C@]1(O)CC[C@H]2[C@@H]3CCC4=CC(=O)CCC4=C3[C@@H](c3ccc(N(C)C)cc3)C[C@@]21C`, the result was inactive.

For `CCCCCCCCCCCCc1ccccc1S(=O)(=O)O`, the molecule was classed as inactive.

For `CN1CCN(c2ccccc2/C=C2\SCCN(c3ccc(Cl)c(Cl)c3)C2=O)CC1`, the AC50 is 0.207 µM (active).

On to `CN1CCC[C@H]1c1cccnc1`, for which the result was inactive.

Regarding `CC[C@H](c1ccc(O)cc1)[C@@H](CC)c1ccc(O)cc1`, the molecule was called inactive.

As for `CCc1ccc(CCOc2ccc(CC3SC(=O)NC3=O)cc2)nc1` (stereo unspecified), the outcome was inactive.

For the molecule `O=c1c(-c2ccc(O)cc2)coc2cc(O)ccc12`, the AC50 is 4.06 µM (active).

As for `Cc1cc(CCN2CCN(c3nsc4ccccc34)CC2)cc2c1NC(=O)CC2(C)C`, the call was inactive.

In the case of `OCCC(F)(F)C(F)(F)C(F)(F)C(F)(F)C(F)(F)C(F)(F)C(F)(F)C(F)(F)F`, the result was inactive.

On to `CC(C)CCCCCCOC(=O)CCCCC(=O)OCCCCCCC(C)C`, for which the molecule was classed as inactive.

`CCCCCCCCCCCCCCCS(=O)(=O)Oc1ccccc1`: the molecule was classed as inactive.

With `CCCOc1sc(C(=O)N2CCC(c3cc(CN)ccc3F)CC2)c(C)c1Br`, the molecule was called inactive.

As to `CC(C)(C)c1cc(C(C)(C)C)c(O)c(C(C)(C)C)c1`, the outcome was inactive.

Usually AC50 stands for the concentration giving half of the maximal activity seen.
